An excerpt weighted towards active compounds, which were near 12% of everything screened.
Pf growth 48h – inhibits P. falciparum growth in the first generation, 48 h | P. falciparum luciferase growth in erythrocytes, 48 h | 310,000 tested, 5.9% active | Potency, µM (top dose mostly 28.7 µM), actives largely listed as inhibitors
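Cell-based growth assay: transgenic P. falciparum expressing firefly luciferase, cultured in red cells within RPMI 1640 containing 0.5% w/v Albumax, 24 mM bicarbonate and gentamycin. A drop in luciferase activity indicates inhibition.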
NS1 inh – influenza NS1 inhibition. Potency, µM (top dose mostly 46.1 µM). 270,000 tested, 0.4% active; calls by dose curve; also: actives are rising curves; nearly all actives have a fitted effect of over 50% in size
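S. cerevisiae expressing influenza A NS1, grown in glucose, washed, then diluted 1:100 into pH 6.0 -URA galactose medium with 23 nl compound. Growth recovery read as OD600; NS1-free strain serves as control.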
Pf growth 96h – inhibits malaria parasite growth, 96 h | P. falciparum luciferase reporter growth, 96 h | 320,000 tested, 6.9% active | Potency, µM (top dose mostly 28.7 µM), actives largely listed as inhibitors
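Plates of compound plus infected erythrocytes (2% hematocrit, 0.05% parasitemia final) incubate 96 hours, 37 C, 5% CO2. Detection reagent added; reduced luminescence from the parasites' luciferase reporter flags inhibition.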
SARS PLpro yeast – SARS-CoV PLP inhibition in yeast; S. cerevisiae expressing SARS-CoV PLpro, growth rescue; Potency, µM (doses to about 32.9 µM), hits mostly activators; 330,000 tested, 0.19% active; AID 485353; calls by dose curve; also: nearly all actives have a fitted effect of over 55% in size
HCV inh – inhibitors of hepatitis C virus infection | Potency, µM (titrated, usually from 41.8 µM), usual class: inhibitors | Huh7.5.1 HCVcc-Cre infection, luciferase reporter, 44 h | 340,000 tested, 3.4% active
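Antiviral activity was scored by luciferase reporter output from cells infected with HCVcc-Cre (~0.5 moi) in presence of compound, 44 h infection period, cells seeded 1,000/well 4 h prior.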
AMA1-RON2 inh – AMA1-RON2 (P. falciparum) interaction inhibition; AlphaScreen AMA1-biotinylated RON2 peptide binding; Potency, µM (top dose mostly 58.2 µM), usual class: inhibitors; 360,000 tested, 0.2% active; AID 720542; also: nearly all actives have a fitted effect of over 45% in size
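AMA1 (3D7) with his tag at 25 nM final met compounds first, then biotinylated RON2 peptide at 25 nM; detection used donor plus acceptor beads, 10 µg/mL apiece, read by AlphaScreen after 30 min at room temperature.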
Numbers stand for hits; 0 = inactive; ? = inconclusive; - = no result given; [ ] = dose if it differs, or a comment. Unless noted, calls follow the shape of the dose curve; as a rule, active = well fitted curve in the direction sought with a large enough effect; inconclusive = small, poorly fitted or top-dose-only effect, or another doubt; inactive = no such curve, though single readings can be large; an effect the other way counts as inactive or inconclusive.

SMILES | Pf growth 48h | NS1 inh | Pf growth 96h | SARS PLpro yeast | HCV inh | AMA1-RON2 inh
CNC(=O)NC(=O)C(OC(=O)Cc1cccc(C(F)(F)F)c1)c1ccccc1 (stereo not drawn) | 0 | 0 | 0 | 0 | 0 | 0
O=C(O)CSc1cc(C(=O)c2cc(F)ccc2O)cn2c(=O)c3c(-c4ccccc4)csc3nc12 | 8.3µM | 0 | ? | 0 | 0 | 0
CCOC(=O)c1c(C)[nH]c(C)c1S(=O)(=O)N1CCOCC1 | 0 | 0 | 6.6µM | 0 | 0 | 0
COc1ccc(NC(=O)CN2C(=O)NC3(CCCC3)C2=O)cc1S(=O)(=O)N1CCCCC1 | 0 | - | ? | 0[6.58 µM] | 0 | 0
COc1ccc(-c2noc(CCC(=O)Nc3ccc4c(c3)OCCO4)n2)cc1 | 0 | 0 | 0.59µM | 0 | ? | 0
O=C(COC(=O)C1CC(=O)N(Cc2ccco2)C1)Nc1nc(-c2ccc(F)cc2)cs1 (stereo not drawn) | - | - | - | 0 | ? | 0
CN(CC(=O)Nc1ccccc1C(=O)NC1CC1)Cc1ccc(N(C)C)cc1 | 0 | - | 0 | 0 | 0 | 0
CC(=O)c1cccc(-c2ccnc3c2CC(C(=O)Nc2cccc(NS(C)(=O)=O)c2)O3)c1 (stereo not drawn) | - | - | - | - | - | 0
CC(=O)NC(Cc1cccc(F)c1)C(=O)NC1CCN(C(=O)c2ccc(C)cc2)CC1 (stereo not drawn) | 0 | 0 | 0 | 0 | 0 | 0
Cc1ccc2c(C)c(C(=O)N3CCN(Cc4ccc5c(c4)OCO5)CC3)oc2c1C | ? | 0 | ? | 0 | 11.2µM | 0
CN(Cc1ccccc1)C(=O)c1cccc(NC(=O)Cc2ccc(NC(=O)C3CCN(S(=O)(=O)c4cccc([N+](=O)[O-])c4)CC3)cc2)c1 | - | - | - | - | 8.9µM | 0
CC1Sc2ccc(S(=O)(=O)N3CCC(C(=O)NCCc4ccccc4)CC3)cc2NC1=O (stereo not drawn) | 12µM | 0 | ? | 0 | ? | 0
O=C(OCC(=O)N(Cc1ccccc1)Cc1ccccc1)c1ccccc1NCCO | ? | - | 0 | 0 | 0 | 0
O=C(O)CCCC(=O)N1N=C(c2ccccc2)CC1c1ccc2nccnc2c1 (stereo not drawn) | 0 | 0 | 3.7µM | 0 | 0 | 0
COc1cccc(C(=O)O[C@@H]2[C@H](Cc3ccccc3)NS(=O)(=O)[C@H]3C[C@@H]4C=C[C@]23O4)c1 | ? | - | ? | 0 | 0 | 0
CCc1nc2ccccc2c(C(=O)OCC(=O)Nc2cccc(S(=O)(=O)N3CCOCC3)c2)c1C | ? | 0 | ? | 0 | 11.2µM | 0
CC(C)(C)NC(=S)N1CCC(C(=O)c2ccc(Cl)cc2)CC1 | 0 | 0 | 3.3µM | 0 | ? | 0
Cc1ccc(S(=O)(=O)N[C@@H](Cc2ccccc2)C(=O)N2CCC(C(=O)N[C@@H](CC(C)C)C(=O)O)CC2)cc1 | 0 | 0 | 0 | 0 | 0 | 0
COc1ccc(N(CC(=O)Nc2ccc(OC)c(Cl)c2)S(=O)(=O)c2c(C)noc2C)cc1 | 8.3µM | 0 | 0 | 0 | ? | 0
S=C(NCC1(c2ccccc2)CCCC1)Nc1ccccc1 | 0[0.00184 µM] | 0 | ? | 0 | 10µM | 0
COc1ccc(NC(C)=O)cc1S(=O)(=O)NC1CCSc2ccccc21 (stereo not drawn) | 0 | 0 | 0 | 0 | 0 | 0
Cc1ccc(C)c(Sc2ccc(S(=O)(=O)Nc3ccc(C(=O)O)cc3)cc2)c1 | ? | - | 0 | 0 | 0 | 0
COc1cccc2c(=O)n(CC(=O)NCCc3ccccc3)ccc12 | 1.9µM | 0 | 3.3µM | 0 | 0 | 0
COc1ccc(CN(C)C(=O)[C@H](Cc2ccccc2)NC(=O)c2ccco2)c(OC)c1 | ? | - | ? | 0 | 0 | 0
Cc1cc(C(=O)NNC(=S)NC(C)c2ccccc2)c2ccccc2n1 (stereo not drawn) | 0 | 0 | 10µM | 0 | 0 | 0
SMILES | Pf growth 48h | NS1 inh | Pf growth 96h | SARS PLpro yeast | HCV inh | AMA1-RON2 inh
COc1ccc(CNC(=O)CN(Cc2ccco2)C(=O)CCC(=O)Nc2ccccn2)cc1 | 0 | 0 | 0 | 0 | 0 | 0
O=C(O)/C=C/C(=O)Nc1ccc(OC(F)(F)F)cc1Br | 0 | 0 | 0 | 0 | 0 | 0
O=C(Nc1ccccc1)C1=C[C@@H](c2ccccc2)C[C@@H](OCc2ccc(CO)cc2)O1 | 0 | 0 | 0 | 0 | 0 | 0
CCOC(=O)c1c(S(=O)(=O)Nc2ccc(F)cc2C)c(C)n(C)c1C | 0 | 0 | 14.7µM | 0 | 0 | 0
CCN(CC)CCNC(C(=O)Nc1cc(C(F)(F)F)ccc1Cl)c1ccccc1 (stereo not drawn) | 0 | 0 | ? | 0 | 0 | 0
O=C(NC(=S)Nc1ccccc1N1CCCCC1)c1ccccc1 | 0 | 0 | 0 | 0 | 11µM | 0
COc1ccc(C(=O)N/C(=C\c2ccc(SC)cc2)C(=O)NCCCn2ccnc2)cc1OC | - | - | - | 0 | 0 | 0
CC1CCC(NC(=O)CN(C)S(=O)(=O)c2ccc3c(c2)CCC(=O)N3)CC1 (stereo not drawn) | 0 | 0 | 1.5µM | 0 | 0 | 0
O=C(O)c1ccc(COc2ccccc2/C=C2/NC(=O)N(c3cccc(Cl)c3)C2=O)cc1 | 0 | 0 | ? | 0 | 0 | 0[11.6 µM]
C[C@@]12C(=O)N(CC3CCCO3)CC(=O)N1[C@H]1c3cc(Cl)ccc3OC[C@@H]1[C@@H]2c1ccccc1 (stereo partly drawn) | - | - | - | 0 | 0 | 0
O=C(NC1CCCCC1)C(c1ccc(Cl)cc1)N(C(=O)c1cnccn1)c1ccc2c(c1)OCO2 (stereo not drawn) | 10µM | 0 | 0 | 0 | 0 | 0
Cc1ccc(NS(=O)(=O)c2ccc(C(=O)N3CCCN(C)CC3)cc2)cc1 | 0 | 0 | 0 | 0 | ? | 0
COc1ccccc1-c1sc2ccccc2c1-c1ccc2c(c1)OCO2 | 4.7µM | 0 | 5.2µM | 0 | ? | 0
Cc1cccc(Oc2ccccc2NC(=O)CSCC(=O)Nc2cc(C)on2)c1 | ? | - | ? | 0 | ? | 0
COc1ccc(CCNc2ncnc3c2[nH]c2cc(OC)c(OC)cc23)cc1OC | ? | 0 | 1.9µM | 0 | 0 | ?
Cc1[nH]nc2c1/C(=N/O)CC(c1ccccc1)C2 (stereo not drawn) | 0 | ? | ? | 0 | 0 | 0
O=C(Nc1cccc(S(=O)(=O)C(F)F)c1)c1ccc(S(=O)(=O)N2CCCC2)cc1 | 0 | - | 0 | 0 | 5µM | 0
O=C(NCC(c1ccco1)N1CCCC1)c1cccc(NS(=O)(=O)c2ccccc2)c1 (stereo not drawn) | 10.4µM | - | ? | - | 0 | 0
CC12CCC(C(=O)NCCCN3CCOCC3)(C(Br)C1=O)C2(C)C (stereo not drawn) | 0 | 0 | 0 | 0 | 0 | 0
COc1ccc(CCNC(=O)CC2SC(N)=NC2=O)cc1OC (stereo not drawn) | 0 | 0 | 0 | 0 | 0 | 0
O=C(NC1CCCC1)C(c1ccccc1)N(C(=O)c1ccno1)c1ccccc1 (stereo not drawn) | 0 | 0 | 7.4µM | 0 | 0 | 0
CCN1C(=O)S/C(=C/c2c(OCc3ccc(C(=O)O)cc3)ccc3ccccc23)C1=O | ? | 0 | 6.6µM | 0 | 0 | ?
O=C(Nc1ccc(F)cc1)c1ccc(CN2CCc3ccccc3C2)cc1 | 0 | 0 | ? | 0 | 5.62µM | 0

Screens from PubChem BioAssay.
